From PubChem BioAssay AID687001 (Broad Institute, 2013)
Measured potencies and affinities stand elsewhere.

Target: Protein S100-A4 (Homo sapiens) (UniProt P26447)
Assay: human S100A4 peptide interaction inhibition curves – biochemical, fluorescence polarization, cherry-picked hits, dose response (AID 687001);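 also: 0% = DMSO neutral control wells and -100% = TFP positive control wells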
Conditions: FP, S100A4/TAMRA-myosin IIA peptide binding; series mostly up to 11 µM; activity change, negative = inhibition: at the top concentration;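 active = signal-lowering compounds whose fitted half-maximal concentration is at or below twice the top tested dose in every run; inconclusive = runs disagree, flat 30 to 70% inhibition, or poor curve fit; inactive = the rest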

Sequence of Protein S100-A4 (Homo sapiens) (P26447 whole entry, looked up): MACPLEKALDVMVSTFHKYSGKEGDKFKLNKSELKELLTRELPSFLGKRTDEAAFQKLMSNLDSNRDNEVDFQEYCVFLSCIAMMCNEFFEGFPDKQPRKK

Activity change, negative = inhibition, inactive:
CN(C)C(=O)c1cccc(-c2ccc3c(c2)[C@H]2[C@H](CCN2C(=O)C2CC2)[C@@H](CO)N3)c1 2.78%, C[C@@H]1CN([C@H](C)CO)C(=O)c2cccc(NC(=O)CCCCCC(=O)Nc3ccccc3N)c2O[C@H]1CN(C)S(=O)(=O)c1cccs1 7.5%, COc1ccc(CNC(=O)CN2C(=O)c3ccccc3C2=O)cc1 -2.86%, O=C(CCCN1C(=O)C2CC=CCC2C1=O)Nc1ccccc1F (centres undefined) -3.43%, CN(C(=O)c1ccc(Br)o1)C1CCCCC1 1.27%, Cc1nn(C)cc1S(=O)(=O)Nc1ccc(C(F)(F)F)cc1 -0.107%, C[C@@H]1CCCCO[C@@H](CN(C)C(=O)C2CCCCC2)[C@@H](C)CN([C@H](C)CO)C(=O)c2cc(NC(=O)Nc3cccc4ccccc34)ccc2O1 8.36% [at 10 µM], O=C(Nc1ccc(S(=O)(=O)N2CCCCC2)cc1)C1CC(=O)N(Cc2ccccc2)C1 (centres undefined) 2.45%, COc1ccc2c3c(n(C)c2c1)[C@@H](CO)N(C(=O)Nc1ccc(F)cc1)CC31CCN(C)CC1 2.05%, CC(C)CC(=O)Nc1c2c(nn1-c1ccc(F)cc1)CS(=O)C2 (centres undefined) 1.47%, CCCCCC(=O)Nc1ncc2c(n1)CC(c1cccs1)CC2=O (centres undefined) -4.6%, CC(C)n1c(CNC(=O)c2ccccc2F)nnc1SCC(=O)c1ccc(F)cc1 28%, COc1cc(/C=C2\SC(=S)N(NC(=O)c3ccccc3OC)C2=O)ccc1O 36%, CCCc1cc(=O)[nH]c(SCC(=O)N2CCc3ccccc32)n1 -4.51%, C[C@H]1CN([C@@H](C)CO)C(=O)c2cc(Br)cnc2O[C@H]1CN(C)C(=O)c1ccccc1F 3.92%, CC(=O)N1[C@H](C(=O)N[C@H](C)c2ccccc2)[C@@H](CO)[C@@H]2Cn3c(cccc3=O)[C@@H]21 -1.68%, C[C@H]1CCCCO[C@H](CN(C)C(=O)Nc2ccc(C(F)(F)F)cc2)[C@@H](C)CN([C@@H](C)CO)C(=O)c2cc(NS(=O)(=O)c3ccccc3)ccc2O1 23.4%, Cc1cc(C)nc(NC(=O)CCN2C(=O)c3ccccc3S2(=O)=O)n1 -0.83%, COc1ccccc1N(C)S(=O)(=O)c1ccc(C(=O)NCC2CCCCC2)cc1 11.9%, Nc1[nH]c(C(=O)c2ccccc2)c(-c2ccccc2C(F)(F)F)c1C(=O)NCc1cccc2ccccc12 7.4%, COc1cc(S(=O)(=O)N2CCOCC2)cc(C(=O)c2nccn2C)c1OC -2.32%, Cc1ccccc1S(=O)(=O)N(C)C[C@@H]1OCc2cnnn2CCCC(=O)N([C@@H](C)CO)C[C@H]1C 8.1%, COc1ccc(C)cc1NC(=O)CN1CCN(c2ccccn2)CC1 -3.87%, O=Cc1ccc(N2N=C(c3ccccc3)CC2c2ccccc2)cc1 (centres undefined) -2.17%, CCNC(=O)[C@@H]1[C@@H](CO)[C@@H]2Cn3c(ccc(-c4ccccc4)c3=O)[C@@H]2N1CC -3.86%, CCOCCn1ccc2c(OCC(=O)Nc3ccccc3OC)cccc2c1=O -2.76%, CCCNC(=O)N[C@H]1C=C[C@@H](CC(=O)N2CCN(C)CC2)O[C@@H]1CO 4.04%, CN1C(=O)c2cc(NC(=O)Cc3cccs3)ccc2OC[C@H]2O[C@H](CC(=O)N[C@H]3CCN(Cc4ccccc4)C3)CC[C@@H]21 32.8%, O=C(c1ccccc1F)N1CC(=O)N2[C@@H](CO)[C@H](c3ccc(C#Cc4ccccc4)cc3)[C@@H]2C1 5.02%, CN(C)C(=O)C[C@@H]1C=C[C@H](NC(=O)Nc2cccc(F)c2)[C@@H](CO)O1 -2.87%, Cc1ccc(C(=O)Nc2ccc(N3CCOCC3)cc2)cc1 -0.762%, CN1C(=O)c2cc(NC(=O)c3ccccc3Cl)ccc2OC[C@@H]2O[C@@H](CC(=O)NCC(F)(F)F)CC[C@H]21 6.99%, C[C@@H]1CN([C@H](C)CO)S(=O)(=O)c2ccc(C#CCN(C)C)cc2O[C@@H]1CN(C)CC1CC1 5.41%, NS(=O)(=O)c1ccc(NCc2cnc3ccccc3c2)cc1 -3.85%, COc1ccc(NC(=O)c2ccccc2OCc2c(C)noc2C)cc1OC 2.52%, CCCCN(C(=O)c1c(-c2ccccc2)noc1C)c1c(N)n(CCC)c(=O)[nH]c1=O -4.5%, Cc1ccc(NC(=O)CCCCCN2C(=O)[C@@H]3Cc4ccccc4CN3C2=O)cc1 -0.003%, C[C@@H]1CN([C@@H](C)CO)C(=O)c2cccc(N(C)C)c2O[C@@H]1CN(C)C(=O)Nc1cccc2ccccc12 0.748%, COC(=O)c1ccc(Oc2nc(SC)nc(N(C)C)n2)cc1 -29.3%
